In PubChem BioAssay:
For some assays here: Entries with a potency or affinity are not part of this list. Activity calls are given as the source filed them.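 The calls were made as follows, unless noted: active = membrane potential signal rise above negative control mean plus 3 SD in both duplicates, also active in the earlier TRPC4 screen; inactive = the rest.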

Assays:
[1] = test system: TRPC4 beta (transient receptor potential cation channel C4), mouse; assay: TRPC4 cation channel opening, retest – cell-based, Fluo4 calcium, HEK293 TRPC4beta/mu-opioid, duplicates, 10 µM, confirmation (AID 2426;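 active = fluorescence ratio normalized to control raised more than 50% in primary screen plus both repeat runs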); settings: Fluo4 calcium fluorescence, at 10 µM; active compounds read high
[2] = test system: transient receptor potential cation channel C4 beta (TRPC4), mouse; assay: TRPC4 cation channel opening, second retest – cell-based, second round, Fluo4, HEK293 TRPC4beta/mu-opioid, 1 µM, confirmation (AID 2461;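 active = primary screen active and over 50% activation in each of two duplicate runs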); settings: Fluo4 calcium fluorescence, at 1 µM; active compounds read high
[3] = test system: TRPC4 (transient receptor potential cation channel C4 beta), mouse; assay: potentiation of DAMGO EC20 TRPC4 response – cell-based, second round, Fluo-4, HEK293 TRPC4beta/mu-opioid, 1 µM, confirmation (AID 2554;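 active = primary screen hit whose fluorescence ratio, in both repeats, exceeds the weak agonist control mean by 3 SD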); settings: DAMGO EC20, Fluo-4 calcium flux, at 1 µM; active compounds read high
[4] = test system: TRPC4 beta (transient receptor potential cation channel C4), mouse; assay: potentiation of DAMGO EC20 TRPC4 response – cell-based, Fluo-4, HEK293 TRPC4beta/mu-opioid, confirmation (AID 2555;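 active = primary screen hit whose calcium fluorescence ratio, in both repeats, exceeds the weak agonist control mean by 3 SD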); settings: DAMGO EC20, Fluo-4 calcium flux, at 10 µM; active compounds read high
[5] = biological target: Short transient receptor potential channel 4 (Mus musculus) (UniProt Q9QUQ5); assay: blockers of DAMGO-evoked TRPC4 calcium flux – cell-based, Fluo4, HEK293 TRPC4beta/mu-opioid, confirmation (AID 2636;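 active = calcium signal cut by more than 3 SD below the full-agonist control yet still positive, in both repeats and the earlier primary screen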); settings: at 10 µM; active compounds read high
[6] = biological target: Short transient receptor potential channel 4 (Mus musculus) (UniProt Q9QUQ5); assay: blockers of DAMGO-evoked TRPC4 calcium flux – cell-based, second round, Fluo4, HEK293 TRPC4beta/mu-opioid, 1 µM, confirmation (AID 2637;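 active = calcium signal ratio cut to more than 3 SD under the fully stimulated control mean yet still positive, in both repeats and the primary screen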;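 as to inhibition: percent of integrated ratio relative to wells lacking test compound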); settings: at 1 µM; active compounds read high
[7] = biological target: Short transient receptor potential channel 4 (Mus musculus) (UniProt Q9QUQ5); assay: calcium entry via TRPC4 opening agents – cell-based, HEK293 TRPC4/mu-opioid, Fluo-4 calcium, dose response (AID 434937;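 active = primary screen activator hit with a dose response curve and TRPC4 channel activation at any tested dose; inactive = no activation, no dose response, or not a primary hit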)
[8] = biological target: Short transient receptor potential channel 4 (Mus musculus) (UniProt Q9QUQ5); assay: potentiation of DAMGO-evoked TRPC4 calcium signal – cell-based, HEK293 TRPC4/mu-opioid, Fluo-4 calcium, EC20 DAMGO, dose response (AID 434941;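 active = earlier screen potentiator hit that boosts the TRPC4 ion channel at some dose, with a dose response; inactive = no potentiation, no dose response, or not a prior hit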;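 also: calcium entry triggered by an EC20 dose of DAMGO at the co-expressed mu-opioid receptor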)
[9] = biological target: Short transient receptor potential channel 6 (Mus musculus) (UniProt Q61143); assay: TRPC6 blockade by TRPC4 inhibitor hits – cell-based, HEK293, membrane potential dye, duplicate, selectivity assay for TRPC4 inhibitor project, confirmation (AID 434948;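 active = active in primary screen and both duplicates, each dropping signal beyond three positive-control SD with fluorescence still positive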); settings: HEK293 TRPC6, membrane potential dye fluorescence, at 10 µM, stimulated with maximal-effect acetylcholine; active compounds read high
[10] = biological target: Short transient receptor potential channel 6 (Mus musculus) (UniProt Q61143); assay: TRPC6 opening by TRPC4 activator hits – cell-based, HEK293, membrane potential dye, duplicate, selectivity assay for TRPC4 activator project, confirmation (AID 434950); settings: HEK293 TRPC6, membrane potential fluorescence, at 10 µM; activation: active compounds read high; outcome: activation
[11] = biological target: Short transient receptor potential channel 6 (Mus musculus) (UniProt Q61143); assay: positive modulators of mouse TRPC6 channel – HEK293 cells, membrane potential dye, duplicate, selectivity assay for TRPC4 potentiator project, confirmation (AID 434952;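 active = compound raising the membrane signal above positive-control mean plus 3 SD in both repeats, and a primary screen hit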); settings: HEK293 TRPC6, membrane potential dye fluorescence, at 10 µM, maximal acetylcholine added after compound; active compounds read high
[12] = biological target: Short transient receptor potential channel 4 (Mus musculus) (UniProt Q9QUQ5); assay: calcium flux activators in TRPC4/5HT1a cells, counter-screen for TRPC4 activator project, cell-based, second counter screen, HEK293 TRPC4/5HT1a, Fluo-4 (AID 434977;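 active = calcium signal rise above buffer-control mean plus 5 SD in both duplicates, and also a hit in the primary screen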); settings: Fluo-4 calcium flux, at 10 µM; active compounds read high
[13] = serotonin-gated TRPC4 signal block – cell-based, second counter screen, HEK293 TRPC4/5HT1a, Fluo-4, counter-screen for TRPC4 inhibitor project, confirmation (AID 434978;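 active = primary screen active whose calcium signal fell more than 3 SD beyond the full-serotonin control mean in both duplicate plates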;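 as to outcome: serotonin given first at submaximal then at maximal dose after compound preincubation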); settings: Fluo-4 calcium flux, at 10 µM, serotonin added to trigger calcium flux; active compounds read high
[14] = test system: TRPC4 (mouse), co-expressed with 5HT1a in HEK293; assay: enhancement of serotonin-evoked TRPC4 response – cell-based, second counter screen, HEK293 TRPC4/5HT1a, Fluo-4, counter-screen for TRPC4 potentiator project, confirmation (AID 434979;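 active = signal rise over 3 SD above mean of control wells given weak agonist, in both repeats and first screen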); settings: Fluo-4 calcium flux, at 10 µM, serotonin added at its EC20 dose; active compounds read high
[15] = nonspecific calcium rise without TRPC4 – cell-based, HEK293 mu-opioid receptor line, counter-screen for TRPC4 activator project, confirmation (AID 449723;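 active = hit in primary screen, with calcium signal over 5 SD above buffer well mean in both duplicates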;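 also: counter screen cells carry the mu-opioid receptor alone and lack TRPC4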); settings: HEK293 mu-opioid cells, Fluo-4 calcium fluorescence, at 10 µM; active compounds read high
[16] = nonspecific potentiation of DAMGO calcium response – cell-based, HEK293 mu-opioid receptor line, counter-screen for TRPC4 allosteric potentiator project, confirmation (AID 449724;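 active = calcium signal rise more than 3 SD above the low-dose agonist control mean, in both duplicate plates and the primary screen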); settings: HEK293 mu-opioid receptor cells, Fluo-4 calcium flux, at 10 µM, compound added before EC20 DAMGO stimulus; active compounds read high

Sequence of Short transient receptor potential channel 4 (Mus musculus) (Q9QUQ5 whole entry, looked up): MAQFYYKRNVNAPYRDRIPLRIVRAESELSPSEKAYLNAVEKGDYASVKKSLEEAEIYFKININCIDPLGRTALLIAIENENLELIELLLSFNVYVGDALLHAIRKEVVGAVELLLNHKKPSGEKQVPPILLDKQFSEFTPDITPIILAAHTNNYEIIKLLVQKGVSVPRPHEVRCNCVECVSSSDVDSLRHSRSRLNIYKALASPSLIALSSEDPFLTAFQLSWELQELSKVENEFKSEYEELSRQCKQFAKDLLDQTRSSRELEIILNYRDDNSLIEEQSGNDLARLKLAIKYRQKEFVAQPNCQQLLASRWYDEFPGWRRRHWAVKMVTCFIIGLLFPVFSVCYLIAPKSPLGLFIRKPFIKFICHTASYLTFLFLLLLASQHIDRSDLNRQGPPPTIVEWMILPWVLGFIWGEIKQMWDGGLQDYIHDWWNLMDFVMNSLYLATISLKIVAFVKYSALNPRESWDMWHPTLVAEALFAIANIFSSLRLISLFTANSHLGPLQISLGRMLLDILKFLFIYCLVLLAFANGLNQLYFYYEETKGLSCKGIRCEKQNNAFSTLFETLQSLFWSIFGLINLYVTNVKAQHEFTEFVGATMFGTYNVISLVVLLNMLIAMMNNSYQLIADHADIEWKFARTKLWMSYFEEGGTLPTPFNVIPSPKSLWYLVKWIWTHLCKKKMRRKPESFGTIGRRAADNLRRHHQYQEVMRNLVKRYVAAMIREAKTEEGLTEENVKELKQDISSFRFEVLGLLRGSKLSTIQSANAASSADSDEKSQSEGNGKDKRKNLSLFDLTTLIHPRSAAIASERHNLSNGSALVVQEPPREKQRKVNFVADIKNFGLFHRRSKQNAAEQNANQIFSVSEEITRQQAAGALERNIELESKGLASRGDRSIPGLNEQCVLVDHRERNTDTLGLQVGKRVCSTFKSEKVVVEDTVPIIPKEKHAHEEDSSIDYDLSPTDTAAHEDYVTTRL
Sequence of Short transient receptor potential channel 6 (Mus musculus) (Q61143 whole entry, looked up): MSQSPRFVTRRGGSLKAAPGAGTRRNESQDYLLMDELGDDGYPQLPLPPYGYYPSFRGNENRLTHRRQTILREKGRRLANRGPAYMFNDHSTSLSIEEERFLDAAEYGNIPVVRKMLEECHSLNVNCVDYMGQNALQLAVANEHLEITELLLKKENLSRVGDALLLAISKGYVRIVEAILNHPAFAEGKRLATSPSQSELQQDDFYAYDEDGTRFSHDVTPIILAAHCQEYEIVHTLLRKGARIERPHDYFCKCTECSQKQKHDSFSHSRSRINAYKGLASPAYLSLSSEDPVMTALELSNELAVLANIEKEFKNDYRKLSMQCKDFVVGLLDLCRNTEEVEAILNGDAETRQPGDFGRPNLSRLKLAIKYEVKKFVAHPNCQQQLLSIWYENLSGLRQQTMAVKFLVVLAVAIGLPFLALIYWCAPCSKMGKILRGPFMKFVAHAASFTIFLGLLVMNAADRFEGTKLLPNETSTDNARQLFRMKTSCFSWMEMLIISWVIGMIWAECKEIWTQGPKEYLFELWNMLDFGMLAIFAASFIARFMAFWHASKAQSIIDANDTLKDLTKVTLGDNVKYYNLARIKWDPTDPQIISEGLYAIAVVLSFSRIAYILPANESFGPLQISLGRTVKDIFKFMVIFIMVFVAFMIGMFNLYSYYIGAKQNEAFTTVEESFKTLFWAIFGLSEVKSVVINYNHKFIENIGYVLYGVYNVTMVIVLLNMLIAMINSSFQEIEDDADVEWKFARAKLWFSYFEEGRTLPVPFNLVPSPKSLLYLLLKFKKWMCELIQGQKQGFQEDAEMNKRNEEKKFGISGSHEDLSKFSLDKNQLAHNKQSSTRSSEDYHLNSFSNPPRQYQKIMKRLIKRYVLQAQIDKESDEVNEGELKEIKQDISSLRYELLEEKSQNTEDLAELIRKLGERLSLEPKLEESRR

SMILES | outcome [1] | outcome [2] | outcome [3] | outcome [4] | inhibition [5] | inhibition [6] | outcome [7] | outcome [8] | outcome [9] | outcome [10] | outcome [11] | outcome [12] | inhibition [13] | outcome [14] | outcome [15] | outcome [16] | outcome [6] | outcome [13] | outcome [5] | inhibition [9]
C=C(c1ccc(O)cc1)c1ccc(O)cc1 | inactive | inactive | inactive | inactive | 89% (active) | 47% (active) | inactive | inactive | inactive | inactive | inactive | inactive | 29.6% (active) | inactive | inactive | inactive |  |  |  | 
CC(=O)Nc1ccc(S(=O)(=O)Nc2nc3ccc(C)cc3s2)cc1 | inactive | inactive | inactive | inactive | 65% (active) |  | inactive | inactive | inactive | inactive | inactive | inactive |  | inactive | inactive | inactive | inactive | inactive |  | 
CC(C)C(NC(=O)c1ccc(C(C)(C)C)cc1)C(=O)NCC(c1ccccc1)N(C)C (centres undefined) | inactive | inactive | inactive | inactive | 82% (active) | 70% (active) | inactive | inactive | inactive | inactive | inactive | inactive |  | inactive | inactive | inactive |  | inactive |  | 
Cc1cc(/C=C2/C(=N)N3C(=NC2=O)SN=C3S(C)(=O)=O)c(C)n1-c1ccccc1F | inactive | inactive | inactive | inactive |  |  | inactive | inactive | inactive | inactive | inactive | inactive |  | inactive | inactive | inactive | inactive | inactive | inactive | 
c1ccc(-c2nc(NCc3ccco3)c3ccccc3n2)nc1 | inactive | inactive | inactive | inactive | 93% (active) | 74% (active) | inactive | inactive |  | inactive | inactive | inactive | 22.1% (active) | inactive | inactive | inactive |  |  |  | 34.5% (active)
Cc1cc(C)c(S(=O)(=O)c2ccccc2C)c(OCC(C)(C)C)n1 | inactive | inactive | inactive | inactive | 91% (active) | 43% (active) | inactive | inactive | inactive | inactive | inactive | inactive | 15.5% (active) | inactive | inactive | inactive |  |  |  | 
O=C(COC(=O)c1c(Cl)cccc1Cl)Nc1ccccc1Br | inactive | inactive | inactive | inactive | 71% (active) |  | inactive | inactive | inactive | inactive | inactive | inactive | 29.5% (active) | inactive | inactive | inactive | inactive |  |  | 
COc1ccccc1C(=O)Nc1ccc2c(c1)CCCN2C(=O)c1cccs1 | inactive | inactive | inactive | inactive |  |  | inactive | inactive | inactive | inactive | inactive | inactive |  | inactive | inactive | inactive | inactive | inactive | inactive | 
CCOc1ccccc1CN1CCN(Cc2cccc3nonc23)CC1CCO (centres undefined) | inactive | inactive | inactive | inactive |  |  | inactive | inactive | inactive | inactive | inactive | inactive |  | inactive | inactive | inactive | inactive | inactive | inactive | 
Cc1nc2ccccc2n1CC(O)COc1ccccc1Cl (centres undefined) | inactive | inactive | inactive | inactive | 72% (active) | 40% (active) | inactive | inactive | inactive | inactive | inactive | inactive |  | inactive | inactive | inactive |  | inactive |  | 
CSCCNC(=O)c1ccc(OC2CCN(CCc3ccccc3)CC2)cc1 | inactive | inactive | inactive | inactive |  | 65% (active) | inactive | inactive | inactive | inactive | inactive | inactive |  | inactive | inactive | inactive |  | inactive | inactive | 
O=C(c1ccc2c(c1)OCO2)C1CCCN(Cc2cc(F)ccc2-n2cccn2)C1 (centres undefined) | inactive | inactive | inactive | inactive | 87% (active) |  | inactive | inactive | inactive | inactive | inactive | inactive | 32.9% (active) | inactive | inactive | inactive | inactive |  |  | 
COc1ccc(CN(C(=O)c2snc(C(N)=O)c2N)C(CC(C)C)C(=O)NC2CCCCC2)cc1 (centres undefined) | inactive | inactive | inactive | inactive | 82% (active) |  | inactive | inactive | inactive | inactive | inactive | inactive | 30.8% (active) | inactive | inactive | inactive | inactive |  |  | 
Cc1cccn2c(=O)c(/C=N/O)c(N3CCCC3)nc12 | inactive | inactive | inactive | inactive | 57% (active) | 72% (active) | inactive | inactive | inactive | inactive | inactive | inactive | 35% (active) | inactive | inactive | inactive |  |  |  | 
